KB-V1 MDR tox = kills drug-selected multidrug resistant KB-V1 cells; KB-V1 MDR cells viability, CellTiter-Glo, 72 h; Potency, µM (series often up to 46.1 µM), actives largely listed as cytotoxic; 400,000 tested, 3.4% active; further: nearly all actives have a fitted effect of over 60% in size
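KB-V1 MDR subline cells in DMEM (phenol-red free, 10% FBS) exposed to compounds in qHTS concentration series for 72 h at 37 degrees C. Viability read by CellTiter-Glo luminescence; concentration-effect curves fitted after normalization and correction.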
HT1080NT lethal = kills 2HG-producing HT-1080-NT fibrosarcoma cells. AID 686970. 360,000 tested, 1.6% active. Potency, µM (titrated, usually from 46.1 µM), inactives show top-dose activity, negative = less viability, usual class: cytotoxic. HT-1080-NT fibrosarcoma viability, CellTiter-Glo ATP luminescence, 48 h;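 further: NT is the 2HG producing partner of a matched IDH1 knockdown line; 0% = DMSO-treated cells and -100% = media-only wells without cells; nearly all actives have a fitted effect of over 55% in size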
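A 48-hour cytotoxicity screen used HT-1080-NT cells plated 2 hours before compound delivery. ATP-based CellTiter-Glo luminescence measured viability, normalized to DMSO and no-cell controls.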
HT1080 IDH1KD tx = toxicity to HT-1080 IDH1 knockdown cells (counter line); HT-1080 IDH1 knockdown viability, ATP luminescence, 48 h; Potency, µM (doses to about 46.1 µM), for the others: at the highest dose activity, negative = toxicity, usual class: cytotoxic; 360,000 tested, 2% active; AID 686971;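 further: 0% = DMSO wells and -100% = cell-free medium wells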
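% activity derives from luminescence (CellTiter-Glo), normalised to DMSO and no-cell wells. HT-1080-IDH1KD cells, 750/well, had 48 h compound exposure at 37 °C.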
KB-3-1 cytotox = kills parental KB-3-1 adenocarcinoma cells | AID 1347075 | Potency, µM (top dose mostly 46.1 µM), hits mostly cytotoxic | 400,000 tested, 1.4% active | KB-3-1 viability, CellTiter-Glo ATP luminescence, 72 h; further: nearly all actives have a fitted effect of over 60% in size
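Cytotoxicity in the drug-sensitive parental line KB-3-1 was scored as loss of CellTiter-Glo luminescence following 72 h incubation with compound. Values come from curve fitting of normalized concentration-response data.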
The depositor's hits bear a star; i = inactive; ? = inconclusive; · = no result shown; [ ] = another dose, or the depositor's remark. An excerpt weighted towards active compounds, which were near 5.7% of everything screened. The call rests on the fitted dose curve; in most records, active means well fitted curve in the direction sought with a large enough effect; inconclusive means small, poorly fitted or top-dose-only effect, or another doubt; inactive means no such curve, though single readings can be large; an effect the other way counts as inactive or inconclusive. Unless noted, on the % scale 0 is the no-effect control and ±100 the full control effect; potency means the concentration at half of the fitted maximal effect.

SMILES	KB-V1 MDR tox	HT1080NT lethal	HT1080 IDH1KD tx	KB-3-1 cytotox
COc1ccc(NC(=O)CN2C(=O)CSc3ccc(S(=O)(=O)N(C)C)cc32)cc1Cl	i	·	·	i
Cc1cccc(-c2n[nH]c(=S)n2C)c1	21µM*	15%	16%	?
CN(C)c1ccc(-c2c3ccccc3nc3ccccc23)cc1	i	·	·	?
CN(C)CCP(=O)(c1ccccc1)c1ccccc1	i	-2%	9%	i
CC1(C(=O)NCc2cccc(Cl)c2)Cc2c(-c3ccccc3)ccnc2O1 (configuration not stated)	i	-24%	?	i
COc1ccc2sc(-c3ccc(N(C)C)cc3)c(C#Cc3cncn3C)c2c1	?	26µM*	26µM*	10µM*
CCCc1[nH]n(-c2ccc(F)cc2)c(=O)c1C=Nc1cccc(F)c1	?	7.3µM*	15µM*	5.8µM*
CCn1cc(C(=O)OCC(=O)c2cc(C)n(-c3ccc(OC(F)F)cc3)c2C)c(=O)c2ccc(C)nc21	23µM*	-8%	12%	i
CCCc1nc(Nc2nc3ccccc3o2)nc(C)c1C(=O)OCC	3.7µM*	?	4%	i
CN(c1ccccc1)S(=O)(=O)c1cccc(C(=O)NC2CCCCC2)c1	15µM*	4%	7%	i
CCCCN(CCCNC(=O)c1cc(Nc2ccc(OC)c(OC)c2)nc2ccccc12)Cc1ccccc1	i	·	·	?
Cc1ccc(C(=O)c2oc3ccccc3c2NC(=O)c2cc(=O)c3cc(C)ccc3o2)cc1	i	·	·	?
COc1ccc(NC(=O)Cc2cccs2)cc1S(=O)(=O)N1CCCCC1	i	0%	-5%	i
C#CCN(C[C@@H]1[C@@H](OC(=O)NCCCCCC)[C@@H](OC(=O)NCCCCCC)Cn2c(=O)ccc(=O)n21)S(=O)(=O)c1ccc(C)cc1	i	4.6µM*	4.1µM*	?
Cc1ccc2c(Cl)c(C(=O)NCc3cccnc3)sc2c1	15µM*	-2%	1%	i
Cc1ccc(C2(CC(=O)N3CCCC3)CCOC(C(C)C)C2)cc1 (configuration not stated)	i	5%	2%	i
O=C1C(SCCO)=C(SCCO)C(=O)c2ccccc21	?	-84%	?	?
Cc1cc(C(=O)Nc2c(C)nn(Cc3c(Cl)cccc3Cl)c2C)no1	9.2µM*	?	?	i
Cc1ccc(CC2(OCCN(C)C)CCC(C(C)(C)C)CC2)cc1 (configuration not stated)	18µM*	-6%	-2%	?
Cc1ccc(NC(=O)c2ccc(S(=O)(=O)NCc3ccco3)cc2)nc1	?	-27%	?	21µM*
Cc1ccc(-n2ncc3c(N4CCN(Cc5ccccc5)CC4)ncnc32)cc1C	?	·	·	i
Cc1ccc(-n2c(-c3ccc(Br)cc3)c[n+]3c2CCc2ccc4cccnc4c2-3)cc1	?	?	4µM*	2.6µM*
CN(C)c1ccc(C=Nc2cncc3ccccc23)cc1	i	·	·	?
N#CCCN(C(=O)CCl)c1cccc(Cl)c1	?	?	23µM*	21µM*
O=C(Nc1cccc(NC(=O)c2ccc(-c3ccc(Br)cc3)o2)c1)c1ccccc1	i	10%	0%	i
SMILES	KB-V1 MDR tox	HT1080NT lethal	HT1080 IDH1KD tx	KB-3-1 cytotox
CC(=O)c1ccc(NC(=O)C2CCC(CNS(=O)(=O)c3cccs3)CC2)cc1 (configuration not stated)	i	·	·	i
CCCCN(Cc1cc2cc(C)ccc2[nH]c1=O)C(=O)c1cccc(Cl)c1	i	·	·	i
Cc1ccccc1CNC(=O)C(=O)NCCC1CCCCN1S(=O)(=O)c1ccccc1 (configuration not stated)	6.5µM*	1%	-4%	?
Cc1cccc(Cn2c(=O)n(Cc3ccc(C(=O)NC4CCN(Cc5ccccc5)CC4)cc3)c(=O)c3ccccc32)c1	i	·	·	i
Cc1[nH]c2ccccc2c1C(=O)c1cc(Cc2ccccc2)sc1N	18µM*	?	?	21µM*
C=CCc1c(C)c(C#N)c2nc3ccccc3n2c1N1CCCCC1	i	2%	-2%	?
O=C(NCc1cccnc1)/C(=C\c1ccc(-c2ccc(Cl)c(Cl)c2)o1)S(=O)(=O)c1ccccc1	4.1µM*	?	?	i
Cc1ccc(-n2ncc3c(=O)n(CC(=O)NCc4ccco4)cnc32)cc1C	?	?	?	23µM*
CCC(C)NC(=O)c1ccc2nc(-c3cccs3)c(-c3cccs3)nc2c1 (configuration not stated)	i	·	·	10µM*
CC1CCC(C(C)C)C(OC(=O)COC(=O)c2cccn2C)C1 (configuration not stated)	i	10%	1%	i
CCOc1ccc(CCNC(=O)CN2C(=O)COc3ccc(S(=O)(=O)N(CC)CC)cc32)cc1	i	·	·	i
Cc1nc2ccc(N)cc2c(=O)n1Cc1ccc(Cl)cc1	i	-3%	-10%	?
O/C(=C\c1nc2ccccc2nc1/C=C(\O)c1ccccc1)c1ccccc1	i	21µM*	?	i
O=C(NCc1ccc(F)cc1)C(=O)NCC1CCCN1S(=O)(=O)c1ccccc1 (configuration not stated)	?	-4%	-16%	i
O=S(=O)(Nc1cccc(CO)c1)c1cccs1	i	-5%	1%	0.21µM*
C=CS(=O)(=O)c1sc(Cl)c(N2CCOCC2)c1[N+](=O)[O-]	i	?	10µM*	i
Cc1ccc(NC(=O)C(C)c2ccc(-c3ccccc3)c(F)c2)cc1 (configuration not stated)	i	16µM*	13µM*	?
COC(=O)C[C@H]1C=C[C@H](NC(=O)Nc2ccccc2OC)[C@@H](CO)O1	i	8%	22%	i
O=S(=O)(c1ccc(N2CCCC2c2nc3ccccc3s2)nc1)N1CCOCC1 (configuration not stated)	8.2µM*	-9%	-10%	i
Cc1cnc(/C=C/c2ccc(N(C)C)cc2)cn1	i	·	·	i
O=C(c1cc2ccccc2cc1O)N1CCN(c2cccc(Cl)c2)CC1	i	11%	2%	i
COc1ccccc1CNc1ncc(-c2ccc(F)cc2)n1C	i	-13%	-7%	i
COCc1[nH]nc2c1C(c1ccc(OC)c(OC)c1)C(C#N)=C(N)O2 (configuration not stated)	i	6%	7%	i
CC(C)NCC(O)COC1CCC(C(C)(C)C)CC1 (configuration not stated)	?	-30%	?	23µM*
Cc1ncc(N=Nc2ccccc2Cl)c(-c2ccccc2)n1	i	8%	17%	i
CS(=O)(=O)c1ccc(S(=O)CC(=O)Oc2ccc(Cl)cc2)c([N+](=O)[O-])c1 (configuration not stated)	?	23µM*	18µM*	21µM*
CCOc1ccccc1N1CC(O)=C(c2nc3ccccc3s2)C1=N	?	2.8µM*	2.8µM*	9.2µM*
COc1ccc(NC(=O)Cc2ccc(-c3ccccc3)cc2)cn1	13µM*	9.2µM*	23µM*	?
COc1ccccc1CNC(=O)C1CCCN(c2nnc(-n3c(C)ccc3C)s2)C1 (configuration not stated)	i	·	·	i
